From PubChem BioAssay

molecular target: PEG-3 (UniProt Q6IN02); assay: inhibition of PEG-3 promoter-driven reporter – cell-based, HeLa, luciferase, CREF/GAPDH counter-screen panel, dose response (AID 624167); conditions: CREF/GAPDH counter-screens; HeLa PEG-Prom luciferase reporter, overnight, run 1, dose range 1, at 100 µM (top of the series) unless noted
Sequence (Q6IN02 whole entry, looked up): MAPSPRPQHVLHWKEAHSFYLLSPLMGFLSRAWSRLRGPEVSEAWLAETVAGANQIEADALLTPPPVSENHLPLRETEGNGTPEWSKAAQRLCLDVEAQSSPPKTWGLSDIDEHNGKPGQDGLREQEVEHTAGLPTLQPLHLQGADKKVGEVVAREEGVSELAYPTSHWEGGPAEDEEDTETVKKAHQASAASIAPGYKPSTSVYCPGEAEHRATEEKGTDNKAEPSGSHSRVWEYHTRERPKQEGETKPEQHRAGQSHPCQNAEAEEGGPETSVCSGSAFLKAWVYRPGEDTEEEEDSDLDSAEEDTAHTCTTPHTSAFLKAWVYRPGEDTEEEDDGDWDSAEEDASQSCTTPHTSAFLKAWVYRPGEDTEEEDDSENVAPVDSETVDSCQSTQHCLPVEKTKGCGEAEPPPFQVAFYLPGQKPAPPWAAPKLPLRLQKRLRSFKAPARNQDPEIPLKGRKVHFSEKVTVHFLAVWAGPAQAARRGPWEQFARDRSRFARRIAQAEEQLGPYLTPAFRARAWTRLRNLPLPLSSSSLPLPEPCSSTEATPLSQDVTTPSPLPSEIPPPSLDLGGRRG

SMILES	inhibition
CCOC(=O)c1c(C)[nH]c(C(=O)OCC(=O)Nc2sccc2C(N)=O)c1C	76.2%
Cc1nn(C(C)(C)C)c(C)c1/C=N/OC(=O)Nc1ccc(Cl)cc1	98.8%
COC(=O)c1c(NC(=O)c2ccc([N+](=O)[O-])o2)sc2c1CCN(C(C)C)C2	95%
Cc1noc(-c2ccc(Cl)cc2)c1C(=O)O/N=C(\N)c1ccc(C(C)(C)C)cc1	99.2%
COc1cc(NC(=O)c2c(F)c(F)c(F)c(F)c2F)c(OC)cc1Cl	99.8%
CN1CCN(c2ccc(NC(=O)N3CCc4ccccc43)cc2)CC1	87.9%
CCCCCCCCCCCCCCCC(O)C[N+](C)(C)CCO (configuration not stated)	102%
CC(C)(C)C(=O)Nc1cc2nn(-c3ccccc3)nc2cc1Cl	92.3%
Cc1cc(C)c2sc(N(CCCN(C)C)C(=O)c3ccc(S(=O)(=O)N4CCCc5ccccc54)cc3)nc2c1	97.5%
N/C(=N\OC(=O)c1ccccc1)C(C(=O)NOC(=O)c1ccccc1)C1CCCCC1 (configuration not stated)	98.8%
Nc1nc(CCl)nc(Nc2cccc3ccccc23)n1	102%
COCCn1c(C)cc(C2=NNC(=NC3CC3)SC2)c1C	99.2%
Cc1ccc2sc(N(CCCN(C)C)C(=O)c3ccc(S(=O)(=O)N(C)Cc4ccccc4)cc3)nc2c1C	102%
Cc1cc2sc3ccc(C#CC4(O)CCCCC4)cc3c(=O)c2cc1C	84.2%
CCn1c(C)cc(C(=O)COC(=O)c2ccccc2[N+](=O)[O-])c1C	99%
O=C(NC1CCCCC1)C(c1cccnc1)N(C(=O)CCl)c1cccc(Cl)c1 (configuration not stated)	97.7%
Cc1ccc(N(Cc2cc(=O)[nH]c3ccccc23)C(=O)CCl)c(C)c1	101%
COC(=O)C1=C(C)N(Cc2ccccc2)C(=NCCc2c[nH]c3ccccc23)N[C@H]1c1cccc(C(F)(F)F)c1	101%
O=C(Nc1ccccc1)NN(C(=O)CCl)c1ccccc1	102%
O=C(CCl)N1N=C(c2ccco2)CC1c1cccs1 (configuration not stated)	101%
CCCN(CC(=O)Nc1ccccc1C)C(=O)CCl	101%

molecular target: PEG-3 (UniProt Q6IN02); assay: as above; conditions: CREF/GAPDH counter-screens; HeLa PEG-Prom luciferase reporter, overnight, run 2, dose range 1, at 100 µM (top of the series) unless noted

SMILES	inhibition
CCOC(=O)c1c(C)[nH]c(C(=O)OCC(=O)Nc2sccc2C(N)=O)c1C	101%
Cc1nn(C(C)(C)C)c(C)c1/C=N/OC(=O)Nc1ccc(Cl)cc1	98.3%
COC(=O)c1c(NC(=O)c2ccc([N+](=O)[O-])o2)sc2c1CCN(C(C)C)C2	99.1%
Cc1noc(-c2ccc(Cl)cc2)c1C(=O)O/N=C(\N)c1ccc(C(C)(C)C)cc1	101%
COc1cc(NC(=O)c2c(F)c(F)c(F)c(F)c2F)c(OC)cc1Cl	96.5%
CN1CCN(c2ccc(NC(=O)N3CCc4ccccc43)cc2)CC1	92.8%
CCCCCCCCCCCCCCCC(O)C[N+](C)(C)CCO (configuration not stated)	98.9%
CC(C)(C)C(=O)Nc1cc2nn(-c3ccccc3)nc2cc1Cl	90.1%
Cc1cc(C)c2sc(N(CCCN(C)C)C(=O)c3ccc(S(=O)(=O)N4CCCc5ccccc54)cc3)nc2c1	99.2%
N/C(=N\OC(=O)c1ccccc1)C(C(=O)NOC(=O)c1ccccc1)C1CCCCC1 (configuration not stated)	102%
Nc1nc(CCl)nc(Nc2cccc3ccccc23)n1	100%
COCCn1c(C)cc(C2=NNC(=NC3CC3)SC2)c1C	101%
Cc1ccc2sc(N(CCCN(C)C)C(=O)c3ccc(S(=O)(=O)N(C)Cc4ccccc4)cc3)nc2c1C	99.1%
Cc1cc2sc3ccc(C#CC4(O)CCCCC4)cc3c(=O)c2cc1C	93.8%
CCn1c(C)cc(C(=O)COC(=O)c2ccccc2[N+](=O)[O-])c1C	99%
O=C(NC1CCCCC1)C(c1cccnc1)N(C(=O)CCl)c1cccc(Cl)c1 (configuration not stated)	102%
Cc1ccc(N(Cc2cc(=O)[nH]c3ccccc23)C(=O)CCl)c(C)c1	99.2%
COC(=O)C1=C(C)N(Cc2ccccc2)C(=NCCc2c[nH]c3ccccc23)N[C@H]1c1cccc(C(F)(F)F)c1	99.9%
O=C(Nc1ccccc1)NN(C(=O)CCl)c1ccccc1	101%
O=C(CCl)N1N=C(c2ccco2)CC1c1cccs1 (configuration not stated)	99.3%
CCCN(CC(=O)Nc1ccccc1C)C(=O)CCl	98.7%
